The record followed here is PubChem BioAssay AID652025 (National Center for Advancing Translational Sciences (NCATS), 2013).

In all, about 360,000 compounds went through this assay and about 240 (0.067%) were called active. What follows is part of a selection rich in actives, with near analogues and random picks from the rest. Unmarked numbers belong to inactive results. Rule as the data show it: active = activation above about 50%; inconclusive = mostly about 30% to 49%; inactive = weaker than that.

The nature of the test: qHTS of IL-2 Activators. Also: 0% is about no effect. As to conditions: IL-2 activation reporter assay, cell-based qHTS; stronger effect = higher value; in transgenic mouse T cells; stimulated with anti-CD3/CD4/CD28 beads. The text has this: The adaptive immune response against any infectious agent begins with the activation of an antigen specific T cell. This relatively rare and inert ("naive") T cell undergoes a massive proliferative expansion and differentiation process to generate sufficient number of potent pathogen-specific effector T cells. The effector T cells fight the infection by making cytokines and helping other cells to become fully armed as well. If any naive T cell has antigen receptors (TCRs) that can be activated by self peptides, then a variety of regulatory mechanisms kick in to prevent this cell from performing to its full potential. These processes collectively constitute the phenomenon of immunological tolerance and their failure leads to autoimmunity. One arm of tolerance involves generation of biochemical negative feedback downstream of the TCR (tuning). This is especially relevant to self antigens present in the body over long periods of time (chronic), which form the bulk of our proteome. The negative feedback serves to tune the TCR signaling, such that the ambient antigenic stimulation is nullified intracellularly. Unfortunately, this critical machinery serves as a target for chronic viral, bacterial and parasitic infections (as well as tumors), which can evade a robust immune response, simply by allowing T cells to tune down their signaling to pathogen or malignancy derived antigens. As such, disrupting the tuning in such cases would allow the tolerant T cell to function again and deliver a robust effector response.
If a therapeutic can restore responsiveness to the tuned down T cell, even for a short time, they could combat the pathogen without any additional immunization. To that end, we have developed a sensitive HTS T cell based assay based on IL-2. This assay will be screened against the Molecular Libraries Small Molecule Repository (MLSMR) to find small molecules that could elicit this response.
NIH Chemical Genomics Center [NCGC]
NIH Molecular Libraries Probe Centers Network [MLPCN]
Assay Submitter (PI): Ron Schwartz, NIAID
4 microL (750 cells/well) of unstimulated transgenic mouse T cells (columns 1-3,5-48) are dispensed into Aurora LoBase, black clear-bottom 1536-well assay plates; column 4 receives an identical concentration of transgenic memory T cells as a non-tolerant control. Compounds are then transferred via Kalypsys pin tool equipped with 1536-pin array (10 nL slotted pins, V&P Scientific, San Diego, CA). Following addition of compound and a 60 minute incubation, 1 microL of bead stimulation solution ((0.04 micron Fluospheres (Life technologies, CA) coated with 10ug/ml each anti-CD3 and anti-CD4 (clones 2C11 and GK1.5, BD Biosciences, CA) and mixed with 1ug/ml anti-CD28 (clone PV-1, BD biosciences, CA)). columns 2-48) is added to stimulate the IL-2 response pathway; media is instead added to column 1 as an unstimulated control, while PMA/ionomycin (Sigma Aldrich, MO) is added to column 3 as a control for IL-2 tolerance bypass. The plates are then incubated at 37 degrees C for 18 hours. EGFP and DsRed signal are then detected using an Acumen eX3 Explorer fluorescent plate cytometer. All cells are dispensed in cell media containing EHAA (Quality Biologicals, MD), RPMI (Quality Biologicals, MD), Glutamine (Life Technologies, CA), Penicillin/Streptomycin (Quality Biologicals, MD), 2-ME (Sigma Aldrich, MO) and 10% FBS (Gemini Bioproducts, CA) .
(In general: In qHTS, concentration-response curves come from the screen itself.)
Regarding `Cc1cccc2[nH]c(CN(C)C(=O)C3CCC(=O)N(CCc4ccccc4)C3)nc12` (stereo not given), the activation was -4.62%. Regarding `O=C(Nc1ccc(F)c(Cl)c1)C1CCN(S(=O)(=O)c2cccnc2)CC1`, the activation was -4.67%. Then `COc1ccc2nc(Nc3nc(-c4cc5ccccc5oc4=O)cs3)sc2c1`, with 57.4% (active).

Turning to `O=C(O)CCCCOn1ccnc1`, the activation is 1.09%.

Turning to `Cc1ccc(NC(=O)c2nc[nH]c2C(=O)N2CCCCC2)c(C(=O)c2ccccc2)c1`, the activation was -0.352%.

Turning to `Cn1cccc1C1(C(F)(F)F)NCCNC1=O` (stereo not given), the activation was -1.5%. For `COc1ccc(CCc2nnc(CCC(=O)NCc3cnn(-c4ccccc4C)c3)o2)cc1`, the activation was -0.0481%.

For `O=C(NNc1ccccc1Cl)C(O)(c1cccc(C(F)(F)F)c1)c1cccc(C(F)(F)F)c1`, the activation was -0.487%. On to `COC(=O)C1=C(N)Oc2c(oc(CO)cc2=O)C1c1c(F)cccc1Cl` (stereo not given), for which the activation is 1.1%. For `CN1CCN(S(=O)(=O)c2ccc(N3CCN(S(=O)(=O)c4cccs4)CC3)nc2)CC1`, the activation was 0.642%.

Take `C=CCOC(=O)C1=C[C@H](c2ccc(Br)cc2)C[C@H](OCCCCO)O1`: the activation was 0.356%. As to `CCN1/C(=C\c2ccc3ccccc3[n+]2CC)Sc2cc(C)ccc21`, the activation is 83.8% (active). Then `CC(=O)c1cccc(NC(=O)C2CCCN(S(=O)(=O)c3cccc4nonc34)C2)c1` (stereo not given), with 2.63%; and `COc1ccccc1N(CC(=O)Nc1ccccc1C(=O)N1CCCC1)S(C)(=O)=O`, with -1.54%.

Regarding `O=C(O)C1CCCCC1C(=O)Nc1ccc(Cl)cc1` (stereo not given), the activation was -0.998%. On to `Cc1cc(C)cc(N(CC(=O)N2CC=C(c3ccccc3)CC2)S(=O)(=O)c2c(C)noc2C)c1`, for which the activation was -2%. `CN1CCN(c2ccc(CNS(=O)(=O)c3cccc(F)c3)cc2)CC1`: the activation is -0.358%. With `CC1=C(C(N)=O)C(c2ccc3c(c2)OCO3)n2nc(-c3cccc(C)c3)nc2N1` (stereo not given), the activation is -0.667%. For the compound `O=C(NCCCNC(=O)NC1CCCCC1)NC1CCCCC1`, the activation was 2.89%. The result for `CC(=O)CSc1nnc(CSc2ncccn2)n1C1CCCCC1` reads 4.89%. `O=C(CCN1C(=O)/C(=C/c2cccs2)SC1=S)NNC(=O)c1cccc(O)c1`: the activation was 133% (active). Turning to `CCC(=O)c1ccc(OCC(O)Cn2nc(C)c(C(C)=O)c2C)cc1` (stereo not given), the activation was -0.63%.

With `CCOc1ccccc1NC(=O)C12CC3CC(C1)CC(c1ccc(C)cc1)(C3)C2`, the activation was -4.57%.

Regarding `C=CCn1c(CCNC(=O)c2ccccc2F)nnc1SCC(=O)Nc1ccc(OC)cc1`, the activation was 0.0893%. Then `CCOC(=O)C1CCCN(S(=O)(=O)c2ccc3c(c2)C(C)(C)C(=O)N3C)C1` (stereo not given), with -2.21%; and `O=C(CCN1C(=O)c2ccccc2C1=O)NNC(=O)c1ccc(Cl)cc1Cl`, with 0.499%. As to `COC(=O)c1cc2c(ccn2C)n1C`, the activation was -0.203%.

For `OCCCC1CCCCN1Cc1nc(Cc2ccccc2Cl)no1` (stereo not given), the activation was 1.46%. On to `CN(c1ccccc1)c1nc(N)c([N+](=O)[O-])c(NCc2ccco2)n1`, for which the activation is 2.01%. On to `O=C(CSc1nc(Nc2ccccc2)nc(N2CCOCC2)n1)Nc1cc(Cl)ccc1O`, for which the activation is -3.68%.

`Cc1c2cn[nH]c(=O)c2c(C)n1Cc1ccc(F)cc1`: the activation was -0.791%. Turning to `COc1ccc(CCC(=O)N2CCN(S(=O)(=O)c3ccc(OC)cc3)CC2)cc1`, the activation is 0.152%. In the case of `Cn1cccc1Cc1nnc(SCC(=O)NCCc2ccccc2)n1-c1ccc(F)cc1`, the activation is -0.845%. Then `NCCN1CCN2C(=O)CN(C(=O)c3ccccc3)CC12` (stereo not given), with 1.5%; and `NC(=O)COC(=O)c1ccc2c(c1)C(=O)N(Cc1ccco1)C2=O`, with -0.0741%; and `CC(C)OC(=O)Cn1nc(C(F)(F)F)c2c1CCCC2`, with 0.525%. As for `Cc1cc(Cl)ccc1OCc1nc(-c2ccncc2)no1`, the activation was -0.482%. With `O=C(NCc1ccccc1Cl)c1csc([C@@H]2O[C@H](CO)[C@@H](O)[C@H]2O)n1`, the activation is 0.0054%. `CSCC[C@H](NC(=O)N1CCn2c1nc1ccccc12)C(=O)NCc1ccc2c(c1)OCO2`: the activation was -1.15%. The result for `COc1cc(C(F)(F)F)nc2c(Br)c(C(C)(C)C)nn12` reads -2.42%. With `CC(=O)c1c(C)[nH]c(C(=O)Nc2cc(S(=O)(=O)N(C)C)ccc2C)c1C`, the activation is 0.322%. As to `CN1CCC(CN)(N2CCN(c3ccccc3)CC2)CC1`, the activation is 0.289%.

Take `COc1ccc(N2CCN(CCNC(=O)CCN3C(=O)COc4ccccc43)CC2)cc1`: the activation was -1.26%. `CC(=O)Nc1ccc(NC(=O)CS(=O)(=O)c2cn(CC(=O)N3CCCCC3)c3ccccc23)cc1`: the activation was 2.22%. Then `O=C(Oc1ccc(Br)cc1C(=S)N1CCOCC1)c1cccc([N+](=O)[O-])c1`, with 0.801%.
